# This is part of a sample that, as a whole, favours compounds with a hit. Of some 83,000 tested, about 20% had one in any assay.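 48-hour exposure, single concentration, 96-well plates; percent growth endpoint where 0 means no net growth. Active: below 10.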 Unmarked numbers belong to inactive results. Calls of active or inactive are those of the source.
# Key:
# Assay in all cases: NCI-60 one-dose screen, 48 h (100 = growth as untreated, 0 = no growth, -100 = all killed)
# [1] = system: HT29 colon; conditions: 10 µM unless noted
# [2] = system: SNB-75 CNS; conditions: 10 µM unless noted
# [3] = system: SNB-19 CNS; conditions: 10 µM unless noted
# [4] = system: U251 CNS; conditions: 10 µM unless noted
# [5] = system: PC-3 prostate; conditions: 10 µM unless noted
# [6] = system: SK-MEL-5 melanoma; conditions: 10 µM unless noted
# [7] = system: UACC-62 melanoma; conditions: 10 µM unless noted
# [8] = system: LOX IMVI melanoma; conditions: 10 µM unless noted
# [9] = system: SK-MEL-28 melanoma; conditions: 10 µM unless noted
# [10] = system: SK-MEL-2 melanoma; conditions: 10 µM unless noted
# [11] = system: EKVX NSCLC; conditions: 10 µM unless noted
# [12] = system: SN12C renal; conditions: 10 µM unless noted
# [13] = system: UO-31 renal; conditions: 10 µM unless noted
# [14] = system: TK-10 renal; conditions: 10 µM unless noted
# [15] = system: ACHN renal; conditions: 10 µM unless noted
# [16] = system: A498 renal; conditions: 10 µM unless noted
# [17] = system: CCRF-CEM leukemia; conditions: 10 µM unless noted
# [18] = system: MOLT-4 leukemia; conditions: 10 µM unless noted
# [19] = system: CAKI-1 renal; conditions: 10 µM
SMILES,growth [1],growth [2],growth [3],growth [4],growth [5],growth [6],growth [7],growth [8],growth [9],growth [10],growth [11],growth [12],growth [13],growth [14],growth [15],growth [16],growth [17],growth [18],growth [19]
COc1cccc(/C=N/C(=S)NC2(C)C3CCC(C3)C2(C)C)c1O (stereo not drawn),101%,90.8%,82.9%,48.7%,65.9%,88.6%,94.5%,70.8%,102%,82.1%,102%,100%,53%,85.9%,69.9%,73.2%,57.3%,63.8%,–
c1ccc(CNCCN(CCNCc2ccccn2)Cc2ccc3ccccc3c2)nc1,6.31% (active),21.2%,18.3%,3.09% (active),-0.81% (active),-43.1% (active),-23.4% (active),0.713% (active),5% (active),9.46% (active),15.4%,7.67% (active),-79.8% (active),–,–,-17.5% (active),6.8% (active),-24.3% (active),-81.8% (active)
CN[C@@H](CCCNC(N)=NC/C=C(/C)CCC=C(C)C)C(=O)N(C)[C@@H](CCCNC(N)=NCC=C(C)C)C(=O)N[C@H](C)[C@H](OS(=O)(=O)O)c1ccc(OS(=O)(=O)O)c(COS(=O)(=O)O)c1,86.2%,98.6%,101%,98.4%,89.5%,99.6%,93.8%,99.7%,107%,105%,113%,101%,97.6%,–,113%,87%,102%,96.9%,106%
C=CCn1c(SCC(=O)Nc2ccc(/C(C)=N\O)cc2)nnc1-c1cc(-c2ccc(OC)cc2)nc2ccccc12,42%,57.4%,44.5%,29.8%,29.9%,36.4%,37.7%,-65.4% (active),61.7%,22.3%,42.5%,44.4%,14.7%,37.5%,–,38.7%,15%,1.81% (active),–
COc1ccc(-c2nnc(SCC(=O)Nc3ccc(C(=O)/C=C/c4ccccc4)cc3)o2)cc1OC,93.4%,92.8%,92.2%,98%,100%,87.1%,92.4%,85.9%,106%,98%,100%,103%,–,96.1%,–,95.7%,102%,89.1%,–
Clc1ccc2c(NCCNc3nc(Cl)nc4ccccc34)ccnc2c1,-91.5% (active),-93.1% (active),-49.9% (active),-92.1% (active),-45.7% (active),-99.2% (active),-89.6% (active),-89.4% (active),-78.7% (active),-73.2% (active),-9.06% (active),-76.6% (active),-95.6% (active),-79.3% (active),-97.7% (active),92.3%,-58.7% (active),-52.4% (active),–
O=C(O)c1ccc(-n2cc(/C=N/Nc3ccc(F)cc3)c(-c3cccc(C(F)(F)F)c3)n2)cc1,86.8%,88.4%,91.3%,–,62.6%,87.6%,24.1%,42.8%,96.1%,70.1%,70.8%,86.9%,45.6%,91.9%,–,69%,33.7%,36.5%,–
C#CC(=O)/C=C/CCCCCCC#CC(=O)CCC(=O)C#CCCCCCC/C=C/C(=O)C#C,6.4% (active),56%,32%,–,12.2%,52.8%,5.38% (active),-70.2% (active),–,82.1%,25.4%,-24.5% (active),-90.7% (active),32.5%,–,93.4%,-45.5% (active),-32.2% (active),–
O=C(Nc1ccccc1F)Nc1ccccc1Cl,91%,85.7%,97.1%,–,108%,84%,73.2%,93.3%,96.9%,109%,73.2%,104%,98.2%,125%,90.8%,85.8%,86.9%,69.3%,–
Cc1cc2nc(-c3c(N)ncc(C#N)c3-c3ccc(Cl)cc3)[nH]c2cc1C,29.8%,56.6%,84.7%,18%,53.5%,71.9%,57.8%,51.7%,57.6%,59.9%,63.7%,76.5%,77.8%,41.5%,67.7%,44.1%,54.5%,73.3%,–
O=C1C(SCCO)=C(SCCO)C(=O)N1c1ccc(-c2ccccc2)cc1,–,71.9%,106%,–,93.3%,103%,62.5%,-45% (active),-66.7% (active),-73.5% (active),129%,72.4%,-96.5% (active),-57.8% (active),-99.5% (active),105%,-43.8% (active),-33.6% (active),–
COc1ccc(-c2cc3ccc(N(C)C)cc3nc2N)c(F)c1,7.61% (active),55%,49.8%,31.3%,28.2%,-62.7% (active),48.2%,23.9%,–,47.9%,32.2%,54%,39.3%,49.1%,56.8%,47.1%,39.7%,26.3%,–
O=C(c1cc(-c2ccc(Cl)cc2)nc2ccccc12)N1N=C(c2ccccc2)CC1c1cc(-c2ccccc2)nn1-c1ccccc1 (stereo not drawn),98.7%,69.2%,77.1%,63.8%,71.3%,78.7%,79.2%,57%,73.3%,86.4%,81.1%,85.5%,70.4%,131%,73%,92.5%,65.1%,68.7%,–
Cc1nssc1=S,102%,92.3%,96.5%,102%,88.2%,108%,104%,89.4%,101%,88.6%,96.5%,118%,87.9%,96.4%,109%,147%,92.2%,99.8%,–
C[C@H]1C=C(C[C@@H](O)CC#CC#CCCCCC[C@@H](O)[C@H]2CCC(=O)O2)C(=O)O1,99.1%,118%,102%,99.4%,111%,99.8%,95.1%,92.6%,123%,118%,96.7%,105%,81.2%,115%,103%,107%,106%,114%,–
Nc1nc2ccc(CNc3ccc(C(=O)NC(CC(=O)O)C(=O)O)cc3)cc2c(=O)[nH]1 (stereo not drawn),18.6%,70.4%,62.6%,49.5%,33.1%,30%,31.6%,19.5%,106%,51.9%,63.6%,41.3%,16.9%,82%,33.1%,93.1%,23.2%,30.4%,–
O=C1COc2ccccc2C(=O)N1CCCCN1CCCCC1,73.6%,99.5%,99.4%,88.9%,57.7%,99.1%,91.6%,90.7%,95.6%,95.4%,98.5%,99.2%,91.7%,–,99.2%,114%,69.4%,83.2%,103%

# From PubChem BioAssay (NCI)
